Screen size: about 1,200 compounds; about 85 (7%) were called active. The list comes from a sample in which actives are over-represented; it also holds similar structures and randomly drawn compounds. Unmarked numbers belong to inactive results. Calls follow the shape of the full dose curve.
biological target: Beta-2 adrenergic receptor (Homo sapiens) (UniProt P07550); assay: qHTS assay of beta-arrestin-biased ligands of beta2-adrenergic receptor: Hit Validation with GloSensor; conditions: W9-Glo22F cells, GloSensor cAMP luminescence, beta2AR agonism; activation: at 46.1 µM (top of the series); as to activation: 0% is about no effect
Summary of the method: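 Luminescence measured 10 min after GloSensor reagent addition at room temperature. Preceded by compound pinning onto W9-Glo22F cells that had been cultured overnight at 37 deg C under 5% CO2.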
Potency is read from the fitted curve at half-maximal effect.

Chain of Beta-2 adrenergic receptor (Homo sapiens) (P07550 whole entry, looked up): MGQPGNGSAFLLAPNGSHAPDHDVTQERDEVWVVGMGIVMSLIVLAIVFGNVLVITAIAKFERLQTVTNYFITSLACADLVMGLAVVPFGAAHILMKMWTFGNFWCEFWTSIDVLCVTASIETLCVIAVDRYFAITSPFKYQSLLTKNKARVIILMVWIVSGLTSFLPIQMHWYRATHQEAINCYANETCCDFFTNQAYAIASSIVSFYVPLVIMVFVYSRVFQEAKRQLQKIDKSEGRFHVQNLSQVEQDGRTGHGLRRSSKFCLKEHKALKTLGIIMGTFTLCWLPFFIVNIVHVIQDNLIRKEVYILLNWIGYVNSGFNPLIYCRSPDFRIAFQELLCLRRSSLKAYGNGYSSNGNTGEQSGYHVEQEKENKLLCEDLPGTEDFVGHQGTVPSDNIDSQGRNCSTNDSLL

Row | SMILES | activation [%] | Potency
1 | Cc1ccc(-n2c(SCC(=O)NCc3ccco3)nc3c(sc4ccccc43)c2=O)cc1 | -0.153 | –
2 | COc1cc(C(c2nnnn2C(C)(C)C)N2CCN(C)CC2)cc(OC)c1OC (centres undefined) | 0.306 | –
3 | CC(C)C(=O)COc1c2occc2cc2ccc(=O)oc12 | – | 13 µM (active)
4 | Cc1nn2c(nc1=O)NNC2(C)C(C)(C)C (centres undefined) | 0 | –
5 | c1ccc(CCNc2nc(-c3ccccn3)cs2)cc1 | 7.28 | –
6 | CO/C=C\C=C/c1nnn(-c2ccc(Cl)cc2)n1 | -1.16 | –
7 | COc1ccc(C(=O)N/N=C/C(Br)=C/c2ccccc2)cc1 | -1.16 | –
8 | NC(=S)NN=C(Cc1ccccc1)Cc1ccccc1 | – | 32.6 µM (active)
9 | COc1ccc(-c2cc(C(F)(F)F)nc(SCC(=O)NCc3ccco3)n2)cc1OC | – | 13 µM (active)
10 | Cc1cccnc1NCc1ccc(O)c2ncccc12 | 0 | –
11 | Cc1ccc(S(=O)(=O)N(Cc2ccc(Cl)cc2)c2ccccc2C(=O)NCc2ccco2)cc1 | -1.01 | –
12 | CC(NCCc1ccc(O)cc1)C(O)c1ccc(O)cc1 (centres undefined) | – | 0.0116 µM (active)
13 | Cc1cc(C)nc(-n2nc(C)cc2NC(=O)CNC2CCCCC2)n1 | 1.16 | –
14 | O=C(Nc1ccc(Cl)cc1)/C(=C/c1cccc(O)c1)c1nc2ccccc2s1 | -2.33 | –
15 | CC(C)C(=O)N1CCC2(CC1)Oc1ccc(Cl)cc1C(=O)C21CC(c2ccccc2)=NO1 (centres undefined) | -1.16 | –
16 | CCOC(=O)c1c(NC(=O)CSc2cccc[n+]2[O-])sc(C(=O)Nc2ccccc2)c1C | -1.16 | –
17 | O=C1NC2(C=Cc3c(ccc4ccccc34)O2)Oc2ccccc21 (centres undefined) | -2.33 | –
18 | COc1ccccc1NS(=O)(=O)c1cc(NC(=O)CNC(=O)c2ccc(C)s2)ccc1Cl | 0.306 | –
19 | CC(=O)Nc1ccc(S(=O)(=O)N2CCC(c3nnc(-c4ccc(C)cc4)o3)CC2)cc1 | 2.33 | –
20 | C=CCNc1nc(Cl)nc(NC2CCCCC2)n1 | – | 23.1 µM (active)
21 | O=C1NC(=NCc2ccccc2)S/C1=C/c1ccc(O)cc1 | – | 23.1 µM (active)
22 | CC(=O)Oc1ccc2cc(-c3ccccc3)c(=O)oc2c1 | 0.306 | –
23 | O=C(/C=C/c1ccc(F)cc1)NC(=S)N1CCN(Cc2ccccc2)CC1 | 0 | –

Row | SMILES | activation [%] | Potency
24 | COc1cc(/C=N/Nc2ccc(F)cc2F)cc(OC)c1O | 0 | –
25 | CCN(CC)c1ccc(/C=N/Nc2nc(C)cc(C)n2)cc1 | 2.48 | –
26 | O=C(NCCN1CCOCC1)c1ccccc1Cl | – | 20.6 µM (active)
27 | Cc1nc2ccc(NC(=O)CS(=O)(=O)c3ccc(F)cc3)cc2s1 | -1.16 | –
28 | COc1cc(/C=N/NC(=O)c2cncc(Br)c2)cc([N+](=O)[O-])c1O | 0 | –
29 | COCCCN=C1NN=C(c2cc(C)n(-c3ccccc3)c2C)CS1 | 5.81 | –
30 | CC(C)[C@H](NC(=O)c1ccccc1Cl)C(=O)Nc1nc(-c2ccccn2)cs1 | 1.16 | –
31 | C/C(=N\NC(=S)NC(C)C)c1ccco1 | 0 | –
32 | N#C/C(=C\c1cccc(O)c1)C(=O)Nc1ccc2c(c1)OCCO2 | -1.01 | –
33 | CCCN(CC(=O)Nc1ccc(Cl)cc1Cl)C(=O)/C=C/c1ccco1 | -2.33 | –
34 | COc1cc(/C=C2\CC/C(=C\c3ccc(OCCO)c(OC)c3)C2=O)ccc1OCCO | – | 18.4 µM (active)
35 | C=CCNC(=S)Nc1cc(C)ccn1 | 0.306 | –
36 | C=CCn1nc([N+](=O)[O-])nc1Sc1cccc2cccnc12 | 1.16 | –
37 | COc1ccc(C(C)NC(=O)c2ccc(Br)cc2)cc1OC (centres undefined) | 4.96 | –
38 | COc1ccc(CNc2nc(SCC(=O)NCc3ccco3)nc3ccccc23)cc1 | -1.16 | –
39 | CC1(C)C/C(=N\NC(=S)Nc2ccccc2F)c2cc(O)ccc2O1 | 1.16 | –
40 | C=CCOc1ccc2ccccc2c1CNn1c(C)n[nH]c1=S | – | 8.2 µM (active)
41 | Cc1ccc(N=C2NC(=O)/C(=C/C=C/c3ccco3)S2)cc1 | 11.8 | –
42 | COc1cc(OC)c(NS(=O)(=O)c2cc(C(=O)OC(C)C(=O)NC3CC3)c(Cl)cc2Cl)cc1Cl (centres undefined) | 0 | –
43 | CC1CCCC/C1=N\NC(=S)NCCc1ccccc1 (centres undefined) | -1.16 | –
44 | N#C/C(=C\c1ccncc1)c1nc2ccccc2o1 | 0.153 | –
45 | COc1cc(CN(C2CCCCC2)S(=O)(=O)c2ccc(S(=O)(=O)N(C)C3CCCCC3)cc2)cc(OC)c1OC | -1.01 | –
46 | Cc1ccc(/C=C2/C(=O)N(c3ccccc3)C(=S)N2C)o1 | -1.16 | –

Row | SMILES | activation [%] | Potency
47 | O=C1c2ccccc2-c2onc3ccc(Oc4ccccc4)c1c23 | – | 13 µM (active)
48 | O=C(CC(c1ccco1)S(=O)(=O)c1ccccc1)c1ccccc1 (centres undefined) | -2.17 | –
49 | COc1ccccc1NS(=O)(=O)c1ccc(NC(=O)Cc2cccs2)cc1 | – | 32.6 µM (active)
50 | N#CC1=C(N)OC2=C(CC/C2=C\c2ccccc2)C1c1ccccc1 (centres undefined) | -1.16 | –
51 | C/C(=N\NC(=S)NC(C)C)c1ccc(Cl)s1 | -0.153 | –
52 | C[C@@H](NC(=O)c1coc(=O)c(Br)c1)c1ccccc1 | 1.16 | –
53 | Cn1c(-c2csc(-c3ccccc3)n2)n[nH]c1=S | – | 20.6 µM (active)
54 | O=C(Nc1ccc(Nc2ccccc2)cc1)c1cc([N+](=O)[O-])ccc1Cl | 0.306 | –
55 | COc1ccc(NC(=S)Nc2cccc(C)n2)cc1 | 2.33 | –
56 | COC(=O)c1scc(C)c1S(=O)(=O)Nc1ccc(C)cc1 | -2.33 | –
57 | O=C(NCC1CCCO1)c1ccc(CS(=O)(=O)c2ccc(Br)cc2)o1 (centres undefined) | -1.01 | –
58 | C=CCn1c(CSc2nc3ccccc3s2)n[nH]c1=S | – | 25.9 µM (active)
59 | CN1CCN(C(=O)c2ccccc2[N+](=O)[O-])CC1 | -1.16 | –
60 | S=c1nc(-c2ccccc2)[nH]c2ccc(Br)cc12 | 0 | –
61 | O=C1C=CC(O)(c2cc(=O)c3c(O)cc(O)cc3o2)C=C1 | -1.16 | –
62 | Cc1nc2ccccc2c(=O)n1N | 5.81 | –
63 | CC(C)N(Cc1cc2ccccc2[nH]c1=O)C(=O)C1CCCCC1 | 0.306 | –
64 | CCNc1nc(NCC)nc(-n2nc(C)cc2C)n1 | 9.76 | –
65 | O=C(CSCC(=O)Nc1cccc([N+](=O)[O-])c1)Nc1ccccc1 | 4.96 | –
66 | CCOc1ccc(C(C)=O)cc1COC(=O)CN1C(=O)NC2(CCCC2)C1=O | 5.51 | –
67 | O=[N+]([O-])c1ccc(O)c2ncccc12 | 0.306 | –
68 | Cc1ccc(S(=O)(=O)N2CCN(C(C)C(=O)NCC(C)c3ccccc3)CC2)cc1 (centres undefined) | -1.16 | –
69 | C=CCNC(=S)N/N=C(\C)c1cccnc1 | -2.33 | –

Row | SMILES | activation [%] | Potency
70 | COc1cc2c(cc1OC)C(c1cc3ccccc3oc1=O)=NC(C)(C)C2 | – | 23.1 µM (active)
71 | COc1ccc(/C=N/Nc2nncc3ccccc23)c(OC)c1 | 0.459 | –
72 | O=C(CNC(=O)c1ccccc1F)Nc1ccc2c(c1)OCO2 | -2.33 | –
73 | Cc1ccc(/C(=N/Nc2ncnc3ccccc23)C(=O)O)cc1 | -1.16 | –
74 | NS(=O)(=O)c1ccc(CCNC(=O)CSc2ccc(Cl)cc2)cc1 | -2.48 | –
75 | NC(=S)N/N=C/c1ncc(C(F)(F)F)cc1Cl | 6.12 | –
76 | Cc1ccc(NC(=S)NC(NC(=O)c2ccco2)C(Cl)(Cl)Cl)cc1 (centres undefined) | -1.16 | –
77 | CCOc1ccc(/C(CCC(=O)O)=N/NC(=S)NCCc2ccccc2)cc1 | 4.8 | –
78 | Cc1cccc(NC(=S)NCc2ccco2)n1 | 0 | –
79 | CCOc1ccc(C(C)=O)cc1COC(=O)c1ccc2c(c1)NC(=O)CS2 | – | 4.61 µM (active)
80 | CCOC(=O)c1c(C)nc2c(c1-c1ccccc1)C(=O)CC(C)(C)C2 | 1.16 | –
81 | C#CCn1c(=NC(=O)CSC(C)=O)sc2cc(F)ccc21 | 8.6 | –
82 | CCc1cc2c(SCC(=O)Nc3ccc(Cl)cn3)ncnc2s1 | 0 | –
83 | CC1CC(C)(C)n2c(O)c(N=NC(N)=S)c3cccc1c32 (centres undefined) | 4.96 | –
84 | CCC(C(=O)Nc1cc(C)nn1-c1nc(C)cc(C)n1)c1ccccc1 (centres undefined) | – | 18.4 µM (active)
85 | CCOC(=O)c1cnc(-n2nc(C)cc2C)nc1N(C)C | -1.16 | –
86 | N/C(=C\C(=O)c1cc(Cl)ccc1O)C(Cl)(Cl)Cl | – | 23.1 µM (active)
87 | C[C@H](C(=O)CC(=O)OC(C)(C)C)[C@H](O)c1ccccc1 | -1.16 | –
88 | COc1cnc(-c2ccccn2)nc1Oc1ccccc1 | – | 29.1 µM (active)
89 | COc1ccccc1NC(=O)COC(=O)c1ccc2ccccc2n1 | 7.44 | –
90 | CC(C)Oc1ccc(/C=N/NC(N)=S)cc1 | 1.16 | –
91 | COc1ccc(N2C(=O)C(CC(=O)Nc3ccc(Cl)cc3)N(NC(=O)c3cccc(F)c3)C2=S)cc1 (centres undefined) | 0.306 | –
92 | O=[N+]([O-])c1cc(Br)cc(C=Nc2ccc3c(c2)OCO3)c1O | 0 | –

Row | SMILES | activation [%] | Potency
93 | O=C(COC(=O)c1ccccn1)c1ccc([N+](=O)[O-])cc1 | 4.96 | –
94 | Fc1ccccc1/C=N/n1cc(-c2ccccc2)[nH]c1=S | 0.459 | –
95 | CN(C)C(=S)Nc1nc2ccccc2s1 | 0.459 | –
96 | Clc1ccc(OCc2nc(-c3ccccn3)n[nH]2)cc1 | 0 | –
97 | Nc1c(Cl)ncnc1N/N=C/c1ccc2ccccc2n1 | -2.33 | –
98 | COc1ccc2c(C)nc(Nc3nc(C)cc(C)n3)nc2c1 | -2.33 | –
99 | COC(=O)CSc1ccc2nnc(-c3ccc(OC)c(OC)c3)n2n1 | – | 25.9 µM (active)
100 | Cc1cc(-c2n[nH]c(=S)n2/N=C/C(Cl)=C/c2ccccc2)n[nH]1 | – | 36.6 µM (active)
101 | S=C(Nc1nc2c(s1)CCCC2)NC1CC1 | 0.153 | –
102 | C[C@H](NC(=O)c1ccccc1)C(=O)Nc1nc(-c2ccccn2)cs1 | 2.48 | –
103 | CCCNC(=O)Cn1cnc2sc(C(=O)Nc3ccc4c(c3)OCO4)c(C)c2c1=O | -2.33 | –
104 | Cc1cc(/C=N/NC(N)=S)c(C)n1-c1ccc(Cl)cc1 | 0 | –
105 | O=C(N/N=C/c1cn(-c2ccccc2)nc1-c1cc2ccccc2o1)c1cccnc1 | -2.33 | –
106 | COc1ccc(NC(=S)N2CCc3ccccc3C2)cc1 | -1.16 | –
107 | Cc1[nH]c2ccccc2c1C(=O)C(C)OC(=O)c1ccc(NC(=O)CC#N)cc1 (centres undefined) | 0 | –
108 | COc1ccc(/C(C)=N/NC(=S)NCCc2ccccc2)c(O)c1 | 0 | –
109 | Cn1c(/C=C/c2ccc([N+](=O)[O-])o2)nc2ccccc2c1=O | 2.48 | –
110 | O=C(COc1ccc2ccccc2c1)Nc1ccc(Br)cc1C(=O)O | 0 | –
111 | O=C(Cn1c(=O)c2sccc2n(Cc2cccc([N+](=O)[O-])c2)c1=O)NCCc1ccccc1 | -1.16 | –
112 | CCCC1(C(=O)OCC)NC(c2ccc(OC)cc2OC)C2C(=O)N(c3ccc4c(c3)OCCO4)C(=O)C21 (centres undefined) | 0.306 | –
113 | Cc1ccccc1-c1nc2c3ccccc3nc(=S)n2[nH]1 | 8.6 | –
114 | COc1cc(CNc2ccc(O)cc2)cc(Br)c1OCc1ccccc1 | – | 14.6 µM (active)
